We go through 45 compounds from PubChem BioAssay AID1851 (National Center for Advancing Translational Sciences (NCATS), 2009).

Among all 16,000 compounds or so, about 5,800 (36%) were called active. About 23% were inconclusive and are not listed. This is one part of the list. Unmarked numbers belong to inactive results. The call rests on the fitted dose curve; in most records, active means well fitted curve in the direction sought with a large enough effect; inconclusive means small, poorly fitted or top-dose-only effect, or effect the other way; inactive means no such curve, though single readings can be large or run the other way.
On the % scale 0 is the no-effect control and ±100 the full control effect.

This experiment deals with Cytochrome P450 2C19 (Homo sapiens) (UniProt P33261). In words: Cytochrome panel assay with activity outcomes. Conditions: recombinant CYP, pro-luciferin dealkylation, luminescence, p450-cyp2c19; series mostly up to 57.1 µM; activity, negative = inhibition: at the top concentration.
Sequence of Cytochrome P450 2C19 (Homo sapiens) (P33261 whole entry, looked up): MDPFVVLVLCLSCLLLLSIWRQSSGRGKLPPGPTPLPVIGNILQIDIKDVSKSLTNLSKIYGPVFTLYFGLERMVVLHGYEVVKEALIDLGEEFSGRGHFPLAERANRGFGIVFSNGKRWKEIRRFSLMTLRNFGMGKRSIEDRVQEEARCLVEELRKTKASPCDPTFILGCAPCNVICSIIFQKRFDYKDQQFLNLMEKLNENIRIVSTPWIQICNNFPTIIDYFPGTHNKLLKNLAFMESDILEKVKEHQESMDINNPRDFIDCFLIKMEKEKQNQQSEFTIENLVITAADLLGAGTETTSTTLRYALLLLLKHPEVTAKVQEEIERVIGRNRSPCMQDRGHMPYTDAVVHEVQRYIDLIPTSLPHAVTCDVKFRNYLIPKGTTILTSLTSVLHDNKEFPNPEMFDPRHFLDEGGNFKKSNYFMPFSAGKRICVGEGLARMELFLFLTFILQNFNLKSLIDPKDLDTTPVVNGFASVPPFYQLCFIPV
As for `c1ccc(CNc2ncnc3ccc(-c4ccc5c(c4)OCO5)cc23)cc1`, the AC50 is 3.16 µM (active). Turning to `C/C(=N\Nc1ccc([N+](=O)[O-])cc1)c1cccc(N)c1`, the AC50 was 1.26 µM (active). Take `O=c1ccc(-c2ccccc2)n[nH]1`: the activity, negative = inhibition was 13.5% [at 11.4 µM].

With `FC(F)(F)c1cc(Sc2ccccc2)nc(-c2ccccn2)n1`, the “activity, negative = inhibition” value is -107%. As to `CO[C@@H]1COC(=O)[C@@H](CCSC)NC(=O)C/C=C\[C@@H](C)COC(=O)CCC[C@H]1C`, the activity, negative = inhibition was -34.5% [at 11.4 µM]. `CCn1c(=N)c(S(=O)(=O)c2ccc(F)cc2)cc2c(=O)n3ccccc3nc21`: the half-maximal activity concentration (AC50) is 8.91 µM (active). In the case of `Cn1c(=O)c(-c2ccc(F)cc2)nc2cnc(Oc3ccccc3)nc21`, the “activity, negative = inhibition” value was 30.5%. As to `c1ccc2c(N3CCOCC3)nc(-c3ccoc3)nc2c1`, the “activity, negative = inhibition” value is -11.5%. Turning to `O=C(Nc1nnc(C2CC2)s1)c1ccncc1`, the AC50 was 17.8 µM (active). Turning to `COc1ccc(C(=O)NC(=S)NC(C)(C)C)cc1Br`, the AC50 is 3.55 µM (active). The same measure, in the same setting: for `CCOc1ccccc1C1C(C(N)=O)=C(C)Nc2nc(-c3ccc(OC)cc3)nn21` (stereo not given) the value was 10 µM (active). As for `CCCCCCCOC1(c2ccccc2)OC(=O)c2ccccc21` (stereo not given), the AC50 was 3.55 µM (active). On to `COc1cccc(NS(=O)(=O)c2ccc3[nH]cc(C(=O)NCCN4CCOCC4)c(=O)c3c2)c1`, for which the AC50 is 22.4 µM (active). On the same count and under the same terms, for `Cc1cc(C)c[n+](CC(=O)c2cc3ccccc3oc2=O)c1` the value was “inactive”. Turning to `N#CCSc1nc2cc(C(=O)N3CCCC3)ccc2c(=O)n1Cc1ccccc1`, the AC50 was 11.2 µM (active). For `Cc1ccccc1-c1nccc(NCc2cccs2)n1`, the half-maximal activity concentration (AC50) is 3.98 µM (active). On the same count and under the same terms, then `O=C1c2ccccc2NC(c2ccc3c(c2)OCO3)N1O` (stereo not given), with 10 µM (active). Turning to `COc1ccc2c(c1)C(=O)N(CCc1ccc(S(=O)(=O)NC(=O)NC3CCCCC3)cc1)C(=O)C2(C)C`, the activity, negative = inhibition was -28.2% [at 25.6 µM]. As for `CCC(=O)N(C)/C=C1\Sc2ccccc2C1=O`, the AC50 is 20 µM (active). `CCCNC(=O)NS(=O)(=O)c1ccc(Cl)cc1`: the “activity, negative = inhibition” value was -5.17% [at 25.6 µM]. In the case of `N[C@@]1(C(=O)O)CN[C@H](C(=O)O)C1`, the “activity, negative = inhibition” value is -7.35%. Same read-out and setting: then `O=c1c(-c2ccc(F)cc2)nc2cnc(Nc3ccccc3)nc2n1Cc1cccs1`, with -8.61%; and `CN(C)Cc1ccccc1-c1ccc2ncnc(NC3CCNCC3)c2c1`, with 0.549%. With `Clc1ccc(/C=N/c2c(-c3ccc(Cl)cc3)nc3n2CCS3)cc1`, the AC50 is 14.1 µM (active). With `Cc1nc2cncnc2n(C2CC2)c1=O`, the AC50 is 3.98 µM (active). For the compound `NC1(C(=O)O)CC(C(=O)O)C1` (stereo not given), the “activity, negative = inhibition” value was -15.2%. `Cc1ccc(NC(=O)CN2C(=O)N/C(=C/c3ccc(C)o3)C2=O)cc1`: the “activity, negative = inhibition” value is -3.63%. Consider `CCc1ccc(N2CC(C(=O)NC3=NCCS3)CC2=O)cc1` (stereo not given), for which the AC50 is 15.8 µM (active). For `CCN(CC)S(=O)(=O)c1cc(C(=O)OC)ccc1Cl`, the AC50 is 11.2 µM (active). For `CCCCCN=c1ccn(Cc2ccccc2)c2ccccc12`, the AC50 is 0.251 µM (active). For the compound `COC(=O)[C@@H]1O[C@@H](SCCN)[C@@H](O)[C@H](O)[C@H]1O`, the “activity, negative = inhibition” value was 31.9% [at 11.4 µM]. For the compound `O=C(O)c1cc2cc(Cl)ccc2oc1=O`, the “activity, negative = inhibition” value is -20.3%. For `Cc1ccc(S(=O)(=O)NC(=O)c2cccn2C)cc1`, the “activity, negative = inhibition” value was 7.77%. As for `O=C(CCc1ccccc1)Nc1ncn[nH]1`, the “activity, negative = inhibition” value was -13.6%. In the case of `N/C(CC/C(N)=N/O)=N\O`, the activity, negative = inhibition was 20.3% [at 11.4 µM]. Take `Cc1cccc(NC(=O)C2(c3ccccc3)CC2(Cl)Cl)c1` (stereo not given): the AC50 was 1 µM (active). On to `Cc1cc(C)nc(NC(=O)c2cccc([N+](=O)[O-])c2C)n1`, for which the “activity, negative = inhibition” value was -21.1%. `CC(=O)N(/N=C1\Sc2ccccc2C1=O)c1ccccc1`: the AC50 was 3.16 µM (active). `CCN(CC)c1ccc(SS(=O)(=O)O)cc1`: the AC50 was 7.08 µM (active). As to `O=C(Nn1cc(C(=O)N2CCN(c3ccccc3F)CC2)c2ccccc2c1=O)c1cnccn1`, the “activity, negative = inhibition” value is 5.4%. `CC(=O)N1CCC2(CC1)CCN(c1ccccn1)CC2`: the “activity, negative = inhibition” value was -15.1%. As for `CCC/C=C(\CCC)C(NC(=O)c1ccc(C(F)(F)F)cc1)c1ccc(C(F)(F)F)cc1` (stereo not given), the “activity, negative = inhibition” value is -13.6%.

As to `O=C(Nc1c(C(=O)N2CCCCC2)cnn1-c1ccccc1)c1ccco1`, the “activity, negative = inhibition” value is -22.6%. With `NCCNc1ncnc2ccc(Cl)cc12`, the “activity, negative = inhibition” value was -2.27% [at 11.4 µM]. `COc1ccc(C(=O)N2CCC3(CCN(Cc4ccc(C#N)cc4)CC3)CC2)cc1`: the “activity, negative = inhibition” value is -41.7%.
